Among the data in PubChem BioAssay (EPA / NIEHS) are outcome values, retold here.

Structures are written as SMILES. Inconclusive results are not listed. Calls of active or inactive are those of the source. The calls were made as follows: active = hit-call score of the fitted dose curve at least 0.9, where 1 is the maximum; inconclusive = response in the unintended direction; inactive = score below 0.9.

The nature of this assay: ATG_Hpa5_TRANS: Attagene TRANS-FACTORIAL HepG2 Assay for human GAL4-Hpa5 Hepatocyte Transcription Factor Basal Promoter (AID 2282975).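 Also: hits are increases in reporter mRNA over DMSO baseline.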 To be noted: HepG2 Attagene GAL4-Hpa5 transcription reporter. The essentials: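 Basal-promoter GAL4 background control within the HepG2 trans-factorial panel of transiently transfected reporter units. Reporter mRNA is measured 24 h after dosing by RT-PCR and capillary electrophoresis, fitted for gain of signal versus DMSO.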
With `COc1nc(NC(C)C)nc(NC(C)C)n1`, the outcome was inactive.
Regarding `CCCCC(CC)COC(=O)c1ccccc1C(=O)OCC(CC)CCCC` (centres undefined), the outcome was inactive.
As for `COc1nc(C)nc(NC(=O)NS(=O)(=O)c2ccccc2CCC(F)(F)F)n1`, the molecule was called inactive.
As for `COc1ccc(C(c2ccc(OC)cc2)C(Cl)(Cl)Cl)cc1`, the outcome was inactive.
In the case of `COP(=S)(OC)Oc1nc(Cl)c(Cl)cc1Cl` it was “inactive”; in that of `COC(=O)N(OC)c1ccccc1COc1ccn(-c2ccc(Cl)cc2)n1`, “inactive”.
Turning to `C=CCC1=C(C)[C@@H](OC(=O)[C@@H]2[C@@H](C=C(C)C)C2(C)C)CC1=O`, the molecule was classed as inactive.
On to `CCCC1COC(Cn2cncn2)(c2ccc(Cl)cc2Cl)O1` (centres undefined), for which the result was inactive.
To `CO/C=C(/C(=O)OC)c1ccccc1Oc1cc(Oc2ccccc2C#N)ncn1` belongs “inactive”; to `CCCCNC(=O)OCC#CI`, “inactive”; to `CC(C)C1(C)N=C(c2nc3ccccc3cc2C(=O)O)NC1=O` (centres undefined), “inactive”.
In the case of `CCCN(CCC)c1c([N+](=O)[O-])cc(S(N)(=O)=O)cc1[N+](=O)[O-]`, the molecule was called inactive.
In the case of `CCc1nn(C)c(C(=O)NCc2ccc(C(C)(C)C)cc2)c1Cl` it was “inactive”.
To `OC(c1ccc(Cl)cc1)(c1cncnc1)c1ccccc1Cl` (centres undefined) belongs “inactive”.
